# Measured values as given in PubChem BioAssay (EPA / NIEHS).
# “And” between values parts separate entries of the source, which are not always exact repeats. Equal values may be shown once. Some structures have more than one record in an assay (separate samples or runs), and their calls can disagree. The source made the active and inactive calls. Rule for the calls: active = hit-call score of the fitted dose curve at least 0.9, where 1 is the maximum; inactive = score below 0.9.
# Key:
# [1] = read-out: Monokine induced gamma interferon (MIG), CXCL9 (gene 4283); test: BSK_hDFCGF_MIG: BioMAP Diversity Plus: hDFCGF Assay for Monokine induced gamma interferon (MIG) Biomarker Activity (AID 2283063); conditions: primary human foreskin fibroblasts; actives raise or lower the signal
# Summary of the method: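 Endpoint derived by bidirectional fitting relative to DMSO; MIG quantified via ELISA in primary human foreskin fibroblasts harvested 24 h after dosing.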
# [2] = read-out: Matrix Metallopeptidase 1 (MMP1), MMP1 (gene 4312); test: BSK_hDFCGF_MMP1: BioMAP Diversity Plus: hDFCGF Assay for Matrix Metallopeptidase 1 (MMP1) Biomarker Activity (AID 2283064); conditions: primary human foreskin fibroblasts; actives raise or lower the signal
# Summary of the method: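 MMP1 levels quantified by ELISA 24 h after dosing human dermal fibroblast cultures, with parallel SRB total-protein staining for overt cytotoxicity. Data fitted in both directions against DMSO baseline.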
# [3] = read-out: Vascular cell adhesion molecule 1 (VCAM1), VCAM1 (gene 7412); test: BSK_hDFCGF_VCAM1: BioMAP Diversity Plus: hDFCGF Assay for Vascular cell adhesion molecule 1 (VCAM1) Biomarker Activity (AID 2283065); conditions: primary human foreskin fibroblasts; actives raise or lower the signal;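 for AC50: VCAM-1 protein level quantified by ELISA after 24 h chemical exposure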
# Summary of the method: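 Measured after 24 h chemical treatment of primary human skin fibroblasts, VCAM-1 was detected by ELISA and concentration-response analysed in both directions versus DMSO vehicle.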
# [4] = read-out: Plasminogen activator inhibitor-1 (PAI1), SERPINE1 (gene 5054); test: BSK_hDFCGF_PAI1: BioMAP Diversity Plus: hDFCGF Assay for Plasminogen activator inhibitor-1 (PAI1) Biomarker Activity (AID 2283066); conditions: primary human foreskin fibroblasts; actives raise or lower the signal
# Summary of the method: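 PAI-1 levels in human dermal foreskin fibroblasts were quantified by ELISA 24 h after dosing, with gain or loss analysed against DMSO. Overt cytotoxicity was checked by sulforhodamine B total-protein staining in parallel cultures.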
# [5] = read-out: Intercellular Adhesion Molecule 1 (ICAM1), ICAM1 (gene 3383); test: BSK_KF3CT_ICAM1: BioMAP Diversity Plus: KF3CT Assay for Intercellular Adhesion Molecule 1 (ICAM1) Biomarker Activity (AID 2283067); conditions: primary human keratinocytes with fibroblasts; actives raise or lower the signal
# Summary of the method: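 Bidirectional curve fitting against a DMSO baseline was applied to ICAM-1 ELISA signal from primary human skin co-cultures harvested 24 h after treatment, with SRB staining of parallel wells for overt cytotoxicity.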
# [6] = read-out: Interferon-gamma inducible Protein 10 (IP10), CXCL10 (gene 3627); test: BSK_KF3CT_IP10: BioMAP Diversity Plus: KF3CT Assay for Interferon-gamma inducible Protein 10 (IP10) Biomarker Activity (AID 2283068); conditions: primary human keratinocytes with fibroblasts; actives raise or lower the signal
# Summary of the method: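 Signal is secreted/surface IP-10 by ELISA in a human primary skin co-culture of keratinocytes and foreskin fibroblasts, taken 24 h post-dosing; DMSO served as negative control.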
# [7] = BSK_KF3CT_SRB: Viability Assessment in the BioMAP Diversity Plus: KF3CT Assay (AID 2283069); conditions: primary human keratinocytes with fibroblasts;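 note: read 24 h after compound addition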
# Summary of the method: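 Cytotoxicity was gauged by SRB staining (0.1% SRB, 10% TCA fixation, 560 nm) of parallel cultures at 24 h. The cells were primary human skin keratinocytes co-cultured with fibroblasts, and activity was fitted in both directions against DMSO.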
# [8] = read-out: Interleukin-1 alpha (IL1a), IL1A (gene 3552); test: BSK_KF3CT_IL1a: BioMAP Diversity Plus: KF3CT Assay for Interleukin-1 alpha (IL1a) Biomarker Activity (AID 2283070); conditions: primary human keratinocytes with fibroblasts; actives raise or lower the signal
# Summary of the method: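 IL-1a was detected by ELISA 24 h after chemical treatment of a co-culture of human skin keratinocytes and foreskin fibroblasts. Gain or loss of signal was fitted against the DMSO baseline.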
# [9] = read-out: TIMP metallopeptidase inhibitor 2 (TIMP2), TIMP2 (gene 7077); test: BSK_KF3CT_TIMP2: BioMAP Diversity Plus: KF3CT Assay for TIMP metallopeptidase inhibitor 2 (TIMP2) Biomarker Activity (AID 2283071); conditions: primary human keratinocytes with fibroblasts; actives raise or lower the signal
# Summary of the method: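 TIMP-2 measured by ELISA at 24 h in human keratinocyte/fibroblast primary co-cultures exposed to chemicals. Both increases and decreases were fitted against DMSO. Parallel cultures were stained with SRB for total protein as an overt-cytotoxicity check.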
# [10] = read-out: Transforming growth factor beta 1 (TGFb1), TGFB1 (gene 7040); test: BSK_KF3CT_TGFb1: BioMAP Diversity Plus: KF3CT Assay for Transforming growth factor beta 1 (TGFb1) Biomarker Activity (AID 2283072); conditions: primary human keratinocytes with fibroblasts; actives raise or lower the signal
# Summary of the method: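 ELISA quantifies TGF-b1 at 24 h post-dose in a primary human skin co-culture of keratinocytes and fibroblasts, with gain or loss judged against DMSO. Parallel SRB total-protein staining flags overt cytotoxicity.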
# [11] = read-out: C-C motif chemokine 2 (Homo sapiens) (UniProt P13500); test: BSK_KF3CT_MCP1: BioMAP Diversity Plus: KF3CT Assay for Monocyte Chemoattractant Protein 1 (MCP1/CCL2) Biomarker Activity (AID 2283073); conditions: primary human keratinocytes with fibroblasts; actives raise or lower the signal
# Summary of the method: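 Biomarker MCP-1 is measured by ELISA in primary human keratinocytes co-cultured with foreskin fibroblasts, 24 h after chemical treatment; DMSO serves as the negative control and activity baseline.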
# [12] = read-out: Matrix Metallopeptidase 9 (MMP9), MMP9 (gene 4318); test: BSK_KF3CT_MMP9: BioMAP Diversity Plus: KF3CT Assay for Matrix Metallopeptidase 9 (MMP9) Biomarker Activity (AID 2283074); conditions: primary human keratinocytes with fibroblasts; actives raise or lower the signal
# Summary of the method: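 MMP-9 quantified by ELISA after 24 h chemical treatment of primary human skin keratinocyte/fibroblast co-cultures; gain or loss fitted against DMSO, with parallel SRB staining (0.1% SRB, 560 nm) for overt cytotoxicity.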
# [13] = read-out: urokinase plasminogen activator (uPA), PLAU (gene 5328); test: BSK_KF3CT_uPA: BioMAP Diversity Plus: KF3CT Assay for urokinase plasminogen activator (uPA) Biomarker Activity (AID 2283075); conditions: primary human keratinocytes with fibroblasts; actives raise or lower the signal
# Summary of the method: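 ELISA read-out of uPA 24 h after dosing human skin keratinocytes co-cultured with foreskin fibroblasts. Signal change fitted both ways relative to DMSO; sulforhodamine B on parallel cultures marks overt cytotoxicity.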
# CD40, CD40 (gene 958) = test: BSK_LPS_CD40: BioMAP Diversity Plus: LPS Assay for CD40 Biomarker Activity (AID 2283076); conditions: primary human HUVEC with PBMC; actives raise or lower the signal
# Summary of the method: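 Using a multiplexed primary human co-culture (umbilical vein endothelium plus PBMC), CD40 was read by ELISA 24 h after dosing, with cytotoxicity tracked by sulforhodamine B staining of parallel cultures and activity fitted bidirectionally versus DMSO.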
# [14] = read-out: E-selectin (Homo sapiens) (UniProt P16581); test: BSK_LPS_Eselectin: BioMAP Diversity Plus: LPS Assay for Eselectin Biomarker Activity (AID 2283077); conditions: primary human HUVEC with PBMC; actives raise or lower the signal
# Summary of the method: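 Dose chemical onto LPS-driven HUVEC/PBMC co-culture; after 24 h, run ELISA for E-selectin; fit up- and down-going responses relative to DMSO control.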
# [15] = read-out: Interleukin-8 (IL8), CXCL8 (gene 3576); test: BSK_LPS_IL8: BioMAP Diversity Plus: LPS Assay for Interleukin-8 (IL8) Biomarker Activity (AID 2283078); conditions: primary human HUVEC with PBMC; actives raise or lower the signal
# Summary of the method: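 In this LPS system, chemical-treated human umbilical vein endothelium/PBMC co-cultures were harvested at 24 h for IL-8 ELISA.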
# [16] = BSK_LPS_SRB: Viability Assessment in the BioMAP Diversity Plus: LPS Assay (AID 2283079); conditions: primary human HUVEC with PBMC;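 note: total protein by sulforhodamine B absorbance as a cytotoxicity measure; measured one day after compound addition; fitted in both directions against DMSO so loss or gain of signal counts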
# Summary of the method: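 Cytotoxicity endpoint in human endothelial–PBMC co-culture: 24 h exposure, then SRB (0.1%) staining, 560 nm read.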
# [17] = read-out: Monocyte Chemoattractant Protein-1 (MCP1), CCL2 (gene 6347); test: BSK_LPS_MCP1: BioMAP Diversity Plus: LPS Assay for Monocyte Chemoattractant Protein-1 (MCP1) Biomarker Activity (AID 2283081); conditions: primary human HUVEC with PBMC; actives raise or lower the signal
# Summary of the method: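 Values derive from bidirectional fitting against DMSO of ELISA-measured MCP-1 in a human primary endothelial and mononuclear cell co-culture, 24 h after chemical addition under LPS activation.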
# [18] = BSK_LPS_PGE2: BioMAP Diversity Plus: LPS Assay for Prostaglandin E2 (PGE2) Biomarker Activity (AID 2283082); conditions: primary human HUVEC with PBMC; actives raise or lower the signal
# Summary of the method: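 PGE2 release measured by ELISA in an LPS-activated co-culture of human umbilical vein endothelial cells and peripheral blood mononuclear cells, read at 24 h post-dosing. DMSO served as baseline for bidirectional curve fitting.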
# [19] = read-out: Interleukin-1 alpha (IL1a), IL1A (gene 3552); test: BSK_LPS_IL1a: BioMAP Diversity Plus: LPS Assay for Interleukin-1 alpha (IL1a) Biomarker Activity (AID 2283080); conditions: primary human HUVEC with PBMC; actives raise or lower the signal
# Summary of the method: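 Primary human HUVEC and PBMC co-culture stimulated with LPS is dosed and harvested at 24 h. Both increases and decreases in ELISA-measured IL-1a are scored relative to DMSO.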
# E-selectin (Homo sapiens), sequence (P16581 whole entry, looked up): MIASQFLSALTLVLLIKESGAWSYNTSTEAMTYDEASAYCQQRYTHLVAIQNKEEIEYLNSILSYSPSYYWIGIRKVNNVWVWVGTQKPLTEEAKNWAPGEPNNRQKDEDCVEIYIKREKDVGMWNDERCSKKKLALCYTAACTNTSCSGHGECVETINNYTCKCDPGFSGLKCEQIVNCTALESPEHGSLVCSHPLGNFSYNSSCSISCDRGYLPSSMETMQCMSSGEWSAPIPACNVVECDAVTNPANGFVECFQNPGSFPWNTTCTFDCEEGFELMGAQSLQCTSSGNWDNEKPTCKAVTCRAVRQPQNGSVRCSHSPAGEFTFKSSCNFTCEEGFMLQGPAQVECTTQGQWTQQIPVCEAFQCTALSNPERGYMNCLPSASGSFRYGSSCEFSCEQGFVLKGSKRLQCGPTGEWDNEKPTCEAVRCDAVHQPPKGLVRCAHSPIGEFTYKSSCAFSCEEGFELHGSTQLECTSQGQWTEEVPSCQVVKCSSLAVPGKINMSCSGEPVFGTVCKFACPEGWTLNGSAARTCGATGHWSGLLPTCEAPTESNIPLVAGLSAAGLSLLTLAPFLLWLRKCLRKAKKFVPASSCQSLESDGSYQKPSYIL
smiles,measurement,setting,value
Cn1cnc([N+](=O)[O-])c1Sc1ncnc2nc[nH]c12,outcome,[1],inactive
same,outcome,[2],inactive
same,AC50,[3],12.6 µM (active) and 16 µM (active)
same,outcome,[3],inactive
same,AC50,[4],11.7 µM (active)
same,outcome,[4],inactive
same,outcome,[5],inactive
same,outcome,[6],inactive
same,outcome,[7],inactive
same,outcome,[8],inactive
same,outcome,[9],inactive
same,outcome,[10],inactive
same,outcome,[11],inactive
same,outcome,[12],inactive
same,outcome,[13],inactive
same,AC50,"CD40, CD40 (gene 958)",26.9 µM (active) and 4.17 µM (active)
same,outcome,"CD40, CD40 (gene 958)",inactive
same,outcome,[14],inactive
same,outcome,[15],inactive
same,outcome,[16],inactive
same,outcome,[17],inactive
same,outcome,[18],inactive
C1=CCCC=CCCC=CCC1,outcome,[1],inactive
same,outcome,[2],inactive
same,outcome,[3],inactive
same,outcome,[4],inactive
same,outcome,[5],inactive
same,outcome,[6],inactive
same,outcome,[7],inactive
same,outcome,[8],inactive
same,outcome,[9],inactive
same,outcome,[10],inactive
same,outcome,[11],inactive
same,outcome,[12],inactive
same,outcome,[13],inactive
same,outcome,"CD40, CD40 (gene 958)",inactive
same,outcome,[14],inactive
same,outcome,[15],inactive
same,outcome,[16],inactive
same,outcome,[19],inactive
same,outcome,[17],inactive
same,outcome,[18],inactive
CC(C)=CCCC(C)=CC=O,outcome,[1],inactive
same,outcome,[2],inactive
same,outcome,[3],inactive
same,outcome,[4],inactive
same,outcome,[5],inactive
same,outcome,[6],inactive
same,outcome,[7],inactive
same,outcome,[8],inactive
same,outcome,[9],inactive
same,outcome,[10],inactive
same,outcome,[11],inactive
same,outcome,[12],inactive
same,outcome,[13],inactive
same,outcome,"CD40, CD40 (gene 958)",inactive
same,outcome,[14],inactive
same,outcome,[15],inactive
same,outcome,[16],inactive
same,outcome,[19],inactive
same,outcome,[17],inactive
same,outcome,[18],inactive
NC(=O)NO,outcome,[1],inactive
same,outcome,[2],inactive
same,outcome,[3],inactive
same,outcome,[4],inactive
same,outcome,[6],inactive
same,outcome,[7],inactive
same,outcome,[9],inactive
same,outcome,[10],inactive
same,outcome,[11],inactive
same,outcome,[12],inactive
same,outcome,[13],inactive
same,outcome,"CD40, CD40 (gene 958)",inactive
same,outcome,[14],inactive
same,outcome,[15],inactive
same,outcome,[16],inactive
same,outcome,[19],inactive
same,outcome,[17],inactive
same,outcome,[18],inactive
COCCOCCOCCOC,outcome,[1],inactive
same,outcome,[2],inactive
same,outcome,[3],inactive
same,outcome,[4],inactive
same,outcome,[6],inactive
same,outcome,[7],inactive
same,outcome,[9],inactive
same,outcome,[10],inactive
same,outcome,[11],inactive
same,outcome,[12],inactive
same,outcome,[13],inactive
same,outcome,"CD40, CD40 (gene 958)",inactive
same,outcome,[14],inactive
same,outcome,[15],inactive
same,outcome,[16],inactive
same,outcome,[19],inactive
same,outcome,[17],inactive
same,outcome,[18],inactive
CC(C)=CCC/C(C)=C/CO,outcome,[1],inactive
same,outcome,[2],inactive
same,outcome,[3],inactive
same,outcome,[4],inactive
same,outcome,[6],inactive
same,outcome,[7],inactive
same,outcome,[9],inactive
same,outcome,[10],inactive
same,outcome,[11],inactive
same,outcome,[12],inactive
same,outcome,[13],inactive
same,outcome,"CD40, CD40 (gene 958)",inactive
same,outcome,[14],inactive
same,outcome,[15],inactive
same,outcome,[16],inactive
same,outcome,[19],inactive
same,outcome,[17],inactive
same,outcome,[18],inactive
CC1=CC(=O)CC(C)(C)C1,outcome,[1],inactive
same,outcome,[2],inactive
same,outcome,[3],inactive
same,outcome,[4],inactive
same,outcome,[6],inactive
same,outcome,[7],inactive
same,outcome,[9],inactive
same,outcome,[10],inactive
same,outcome,[11],inactive
same,outcome,[12],inactive
same,outcome,[13],inactive
same,outcome,"CD40, CD40 (gene 958)",inactive
same,outcome,[14],inactive
same,outcome,[15],inactive
same,outcome,[16],inactive
same,outcome,[19],inactive
same,outcome,[17],inactive
same,outcome,[18],inactive
